The list is not random: actives were taken first. Their share in the collection is about 19%.
DT40 TDP1 no CPT: qHTS for Inhibitors of human tyrosyl-DNA phosphodiesterase 1 (TDP1): qHTS in cells in absence of CPT; AID 686978, 2013; 420,000 tested, 15% active; DT40 Tdp1-/- hTDP1 cells, no CPT, ATP luminescence, 48 h; Potency, µM (doses to about 46.2 µM), for the others: top-dose activity change, negative = growth inhibition, hits mostly inhibitors; also: potency is read from the fitted curve at half-maximal effect; nearly all actives have a fitted effect of over 55% in size
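DT40 Tdp1-/-;hTDP1 cells, no CPT (DMSO vehicle only), 400 cells/well; compounds pin-transferred; ≥48 hr, 37 °C; CellTiter-Glo 30 min RT dark, luminescence read.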
HT1080 IDH1KD tx: toxicity to HT-1080 IDH1 knockdown cells (counter line); HT-1080 IDH1 knockdown viability, ATP luminescence, 48 h; Potency, µM (top dose mostly 46.1 µM), without a hit: top-dose activity, negative = toxicity, hits mostly cytotoxic; 360,000 tested, 2% active;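 also: potency is read from the fitted curve at half-maximal effect; 0% = DMSO wells and -100% = cell-free medium wells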
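After a 2 h attachment period, IDH1KD HT-1080 cells took pin-transferred compound for 48 h at 37 °C; ATP-based luminescence after 10 min room-temperature reagent incubation reported viability.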
IL1B secr inh: inhibitors of inflammasome signaling (IL-1 beta secretion); 360,000 tested, 4.7% active; AID 743279; THP-1 LPS/ATP IL-1B secretion, AlphaLISA, 16 h; stronger effect = lower value; activity change, % at 57.5 µM; in the data active = activity change below about -50%; inconclusive = mostly about -30% to -49%
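THP-1 cells pretreated 1 hr with compounds (up to 57.5 uM final), then stimulated with LPS (250 ng/mL final) plus ATP (1.25 mM final); secreted IL-1B measured by AlphaLISA after 16 hr, decreased signal indicating inhibition.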
TDP1 cell CPT: DT40-hTDP1 cell growth loss with CPT; chicken DT40 Tdp1-/-;hTDP1 cells + 20 nM CPT, ATP luminescence, 48 h; Potency, µM (top dose mostly 46.2 µM), without a hit: top-dose activity change, negative = growth inhibition, hits mostly inhibitors; AID 686979; 420,000 tested, 12% active; also: potency is read from the fitted curve at half-maximal effect; nearly all actives have a fitted effect of over 55% in size
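Cell growth measured by CellTiter-Glo luminescence after a minimum 48 h, 37 C compound exposure with 20 nM CPT in Tdp1-knockout DT40 cells stably expressing hTDP1, seeded 400/well; qHTS titration format.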
HT1080-NT tox: kills 2HG-producing HT-1080-NT fibrosarcoma cells. Potency, µM (titrated, usually from 46.1 µM), for the others: at the top dose activity, negative = less viability, hits mostly cytotoxic. 360,000 tested, 1.6% active. HT-1080-NT fibrosarcoma viability, CellTiter-Glo ATP luminescence, 48 h. AID 686970;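 also: NT is the 2HG producing partner of a matched IDH1 knockdown line; potency is read from the fitted curve at half-maximal effect; 0% = DMSO-treated cells and -100% = media-only wells without cells; nearly all actives have a fitted effect of over 55% in size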
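Toxicity toward the 2HG-producing NT line was scored as %Activity, normalised to DMSO and no-cell wells, from CellTiter-Glo luminescence after 48 hours' treatment.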
ELG1 DNA repair: blocks ELG1-dependent DNA repair in HEK293T cells | HEK293T ELG1-luciferase reporter, luminescence, 16 h; DNA damage induced by 5-fluorouridine | Potency, µM (top dose mostly 46.1 µM), for inactives: top-dose activity change, negative = inhibition, most hits filed as inhibitors | 330,000 tested, 2.3% active | AID 504467; also: potency is read from the fitted curve at half-maximal effect; nearly all actives have a fitted effect of over 55% in size
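Overnight (16 hr) co-exposure of 2,000 cells/well to 5-fluorouridine and compound at 37 °C preceded detection. Luciferase was quantified via ONE-Glo luminescence; loss of signal denotes inhibition.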
Active calls of the source: *; ? = inconclusive; / = no result shown; ! = a repeat was not active; [ ] = remark or other dose. Unless noted, calls follow the shape of the dose curve; as a rule, active = well fitted curve in the direction sought with a large enough effect; inconclusive = small, poorly fitted or top-dose-only effect, or another doubt; inactive = no such curve, though single readings can be large; an effect the other way counts as inactive or inconclusive. Unless noted, % is scaled to controls: 0 for no effect and ±100 for the full control effect.

SMILES	DT40 TDP1 no CPT	HT1080 IDH1KD tx	IL1B secr inh	TDP1 cell CPT	HT1080-NT tox	ELG1 DNA repair
O=C(Nc1cccc(C(=O)N2CCN(c3cccc(Cl)c3)CC2)c1)c1ccccc1	25.9µM*	-24.9%	?	16.4µM*	?	?
Cc1[nH]c2ccccc2c1SCCNC(=O)c1ccc(S(=O)(=O)N2CCCC2)cc1	?	0.4%	7.7	-29.4%	-0.2%	?
Cn1c(N2CCN(S(=O)(=O)c3ccc(Cl)cc3)CC2)nc2ccccc21	?	9.4%	6.9	?	-2.3%	?
COc1cc2c(cc1NC(=O)COC(=O)[C@@H](NS(=O)(=O)c1cccc(Cl)c1)C(C)C)oc1ccccc12	16.4µM*	-18.6%	0.0	?	-6.9%	3.8%
Cc1ccc(C)c(N2CCN(C(=O)C3CCCN(S(=O)(=O)c4cccc5nonc45)C3)CC2)c1 (stereo not given)	6.51µM*	/	/	9.2µM*	/	/
COc1ccc(-n2nc([N+](=O)[O-])c(=NCCCN3CCCC3=O)n2O)cc1	?	5.8%	6.5	?	-4.5%	?
O=S(=O)(/C=C/c1ccccc1)Oc1ccccc1	16.4µM*	?	-88.9*	25.9µM*	?	-5.4%
CCC1=C(OC(=O)c2ccccc2)C(C)(C)C(c2ccccc2)OC1=O (stereo not given)	23.1µM*	12.0%	15.3	?	16.9%	-8.4%
O=C(C1CCN(S(=O)(=O)c2cccc3nonc23)CC1)N1CCCCC1	-9.5%	2.5%	16.0	-1.1%	-0.8%	-1.7%
COc1ccc(CC(=O)Nc2sc3c(c2C(N)=O)CCCC3)cc1OC	18.4µM*	-0.3%	-2.3	?	-7.8%	?
O=C(Cn1cnc2ccccc2c1=O)Nc1ccc(S(=O)(=O)N2CCOCC2)cc1	-2.4%	6.4%	55.5	-21.9%	12.6%	-0.6%
CN(CC(=O)NC(=O)NC1CCCCC1)CC(=O)Nc1ccc(OC(F)(F)F)cc1	?	-9.8%	-69.8*	?	-1.0%	?
CCOc1cc(CNC(=O)c2ccc3c(c2)NC(=O)C2CCCCN32)cc(OCC)c1OCC (stereo not given)	?	/	/	18.4µM*	/	/
CCC(C)Sc1ccc(-c2nc3ccc(C)cn3c2NC2CCCCC2)cc1 (stereo not given)	8.2µM*	/	20.9	7.31µM*	/	0.5%
COc1cc2c(NC3CCN(C)CC3)nc(N3CCCN(C)CC3)nc2cc1OCCCCCN(C)C	14.1µM*	/	/	11.2µM*	/	/
CCCn1c(SC(C(=O)Nc2cc(C)ccc2OC)c2ccccc2)nc2ccccc2c1=O (stereo not given)	14.6µM*	11.0%	8.7	18.4µM*	7.6%	18.4µM*
CCOc1ccc(C(C)NC(=S)NC2CCCCC2)cc1OCC (stereo not given)	?	3.6%	5.5	?	1.8%	23.1µM*
Cc1cc(NS(=O)(=O)c2ccc(NC(=O)COc3ccc(Br)cc3)cc2)nc(C)n1	?	0.0%	23.6	14.6µM*	1.9%	11.3%
CC(=O)c1ccc(Nc2nc(C(N)C3CCCCC3)cs2)cc1 (stereo not given)	11.6µM*	-12.6%	/	13µM*	?	/
COc1ccc(N=Cc2ccccc2O)cc1	-7.2%	-22.2%	-13.9	-6.6%	-12.9%	/
O=C(CCS(=O)(=O)c1ccccc1)Nc1ccc2c(c1)OCO2	-1.3%	-2.7%	-10.7	12.6%	9.5%	?
COC(=O)[C@@]12C[C@@H](CC(=O)NCCc3ccccc3OC)C(=O)N(Cc3cccc4ccccc34)C1=CCC(C)(C)C2	?	-22.9%	0.0	?	?	/
CCOC(=O)N1CCN(S(=O)(=O)N2CCCC(C(=O)NCc3cc(OC)ccc3OC)C2)CC1 (stereo not given)	?	2.5%	-1.9	?	1.6%	/
C/C=C(\C)C(=O)NCCN1Cc2ccccc2OC(c2ccccc2OC)C1 (stereo not given)	-26.9%	/	/	-7.3%[9.04 µM]	/	/
CC(C)CC1C(=O)N(Cc2cn(CCC3OCCO3)nn2)CCS(=O)(=O)N1Cc1ccc(-c2cccc(CO)c2)cc1 (stereo not given)	23.1µM*	4.8%	-11.0	?	11.5%	/
SMILES	DT40 TDP1 no CPT	HT1080 IDH1KD tx	IL1B secr inh	TDP1 cell CPT	HT1080-NT tox	ELG1 DNA repair
O=C(NCC1Cc2cc(-c3cnc4ccccc4c3)cc(F)c2O1)c1cnsn1 (stereo not given)	-18.5%	/	/	?	/	/
O=S1(=O)CCOC[C@H](c2ccccc2)N1Cc1cccc(F)c1	12.6µM*!	17.3%	-16.3	?	0.0%	25.8%
Cn1c2c(c(=O)n(C)c1=O)C(C(F)(F)F)(C(F)(F)F)N=C(CCC1CCCCC1)N2	3.66µM*	?	-58.1*	2.59µM*	?	?
Cc1ccccc1-c1cccc([C@@H]2C[C@H]3[C@H](CON3C)CN2Cc2ccccc2)c1	16.4µM*	?	0.0	23.1µM*	-1.9%	/
CC(C)C[C@H]1CN(CCCC[C@@H]2CNC(=O)C(=O)N2CC2CCCCC2)C(=O)C(=O)N1CC1CCCCC1	-28.4%	6.9%	-4.0	-0.4%	17.6%	/
CN(C)CCCN(C(=O)CCSc1ccccc1)c1nc2cc3c(cc2s1)OCO3	13µM*	18.4µM*	-104.1*	8.2µM*	?	-6.8%
CNC(=O)c1ccc(Nc2nnc(-c3ccc(C)c(S(=O)(=O)N(C)C)c3)c3ccccc23)cc1	?	/	/	-15.9%	/	/
OC(CSc1ccccc1)CN1CCN(c2ccccc2)CC1 (stereo not given)	?	6.6%	1.9	?	1.9%	/
CCN=C1S/C(=C\c2cc(OCC)c(O)cc2Br)C(=O)N1CC	11.6µM*	20.6µM*	-20.0	20.6µM*	18.4µM*	18.4µM*
CCCc1nc2nc(C)c(NS(=O)(=O)c3ccc(C4CCCCC4)cc3)c(=O)n2[nH]1	-7.0%	-1.1%	18.3	6.8%	0.0%	-4.8%
Cc1cc(NS(=O)(=O)c2ccc(NC(=O)COc3c(C)cc(Br)cc3C)cc2)no1	23.1µM*	?	35.0	20.6µM*	-17.5%	-6.5%
Cc1cccc(NC(=O)C2CCN(C(=O)NCc3ccccc3)CC2)c1C	-8.3%	-1.4%	14.0	2.8%	8.9%	-5.2%
COc1cc(C(=O)OCC(=O)Nc2ccccc2)cc2c1OCCO2	?	1.0%	-10.3	?	1.5%	/
CCOc1cc(CNc2ncnc3nc[nH]c23)ccc1OC	25.9µM*	-0.4%	39.7	?	12.6%	7.3%
FC(F)(F)c1ccc(-c2cccc3c2C2CC3CCN2C(=S)NCCc2ccccc2)cc1 (stereo not given)	?	-0.2%	-8.2	?	7.1%	/
COCCNc1nc2sc3c(c2c(=O)n1Cc1ccco1)CCCCC3	16.4µM*	?	11.5	13µM*	-25.0%	?
CCN(CC)CCCNC(=O)Cn1c(-c2cccs2)cc2cc(Cl)ccc21	20.6µM*	/	/	?	/	/
Cc1ccc(OCC(=O)Nc2c(C)ccc3nsnc23)cc1	?	9.5%	-1.8	-25.0%	-4.0%	0.0%
COc1cccc(C(NC(C)=O)c2nc(-c3cccc4cccnc34)cs2)c1 (stereo not given)	?	1.4%	37.6	?	14.1%	/
CN(C)/C(=C\C(=O)c1ccccc1)C(=O)c1ccccc1	-7.1%	23.1%	-5.4	-1.6%	16.1%	/

Screening results from PubChem.
